JMJD2A Tudor inh: JMJD2A Tudor domain (human) inhibition; O75164; AlphaScreen JMJD2A-Tudor / H3K4me3 peptide binding; Potency, µM (series often up to 114 µM), for inactives: top-dose activity change, negative = inhibition, hits mostly inhibitors; hit rate 4.4% among 390,000; AID 504339; further: on the % scale 0 is the no-effect control and ±100 the full control effect; nearly all actives have a fitted effect of over 50% in size
BAZ2B block: BAZ2B (human) inhibition; AlphaScreen BAZ2B-H3K14Ac peptide displacement; Potency, µM (series often up to 114 µM), for inactives: top-dose activity change, negative = inhibition, usual class: inhibitors; AID 504333; Q9UIF8; hit rate 4.4% among 360,000; further: on the % scale 0 is the no-effect control and ±100 the full control effect; nearly all actives have a fitted effect of over 60% in size
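AlphaScreen displacement: compounds (up to 110uM) incubated 30 min at room temperature with a preformed 50 nM BAZ2B/50 nM biotinylated H3K14Ac peptide complex in PBS pH 7.4 with Tween-20. Donor and acceptor beads at 10 ug/mL final added, 20 min light-protected before reading.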
HP1b binding inh: inhibitors of HP1-beta chromodomain binding to methylated histone tails; hit rate 0.56% among 390,000; AID 540317; Potency, µM (doses to about 114 µM), for the others: top-dose activity change, negative = inhibition, usual class: inhibitors; AlphaScreen HP1-beta / biotin-H3K9me3 peptide binding; further: nearly all actives have a fitted effect of over 70% in size
Target sequence (P83916 whole entry, looked up): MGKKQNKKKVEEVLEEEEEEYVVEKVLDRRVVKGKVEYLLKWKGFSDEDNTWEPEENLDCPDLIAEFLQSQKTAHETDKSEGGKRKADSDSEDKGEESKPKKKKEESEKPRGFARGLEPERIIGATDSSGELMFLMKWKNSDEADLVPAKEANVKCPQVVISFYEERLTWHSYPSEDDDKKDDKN
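Compound inhibition of the preformed complex between 50 nM HP1-beta and 50 nM biotinylated H3K9me3 peptide was read by AlphaScreen. Buffer was PBS pH 7.4 with 0.01% Tween-20. Incubations ran 30 min at room temperature, with 10 ug/mL donor/acceptor beads.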
G9a inh: inhibitors of human histone lysine methyltransferase G9a. AID 504332. G9a H3K9 monomethylation, AlphaScreen, 2 h. Q96KQ7. Potency, µM (series often up to 102 µM), without a hit: at the top dose activity, negative = inhibition, usual class: inhibitors. hit rate 8.8% among 350,000; further: on the % scale 0 is the no-effect control and ±100 the full control effect; nearly all actives have a fitted effect of over 75% in size
Target sequence (Q96KQ7 913-1193 limits assumed): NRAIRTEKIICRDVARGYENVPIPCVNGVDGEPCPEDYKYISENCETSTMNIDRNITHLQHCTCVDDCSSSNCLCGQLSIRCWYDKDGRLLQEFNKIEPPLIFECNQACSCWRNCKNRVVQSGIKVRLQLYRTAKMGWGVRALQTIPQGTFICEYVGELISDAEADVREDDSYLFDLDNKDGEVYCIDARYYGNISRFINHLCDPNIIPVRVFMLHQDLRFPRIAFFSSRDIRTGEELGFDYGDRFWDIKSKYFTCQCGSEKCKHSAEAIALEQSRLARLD
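Methyltransferase reactions run at room temperature for 2 h (20 nM enzyme, 500 nM biotin-H3K9 peptide, 20 uM SAM) after a 15 min compound preincubation; product detected by AlphaScreen beads and anti-H3K9me1 antibody.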
TDP1 inh: TDP1 (human) enzyme inhibition. Potency, µM (highest dose often 130 µM), for the others: top-dose activity change, negative = inhibition, usual class: inhibitors. recombinant TDP1, AlphaScreen DNA substrate cleavage. Q9NUW8. hit rate 0.28% among 350,000; further: on the % scale 0 is the no-effect control and ±100 the full control effect; nearly all actives have a fitted effect of over 40% in size
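AlphaScreen read-out: signal falls as enzyme removes the 3' tyrosine-FITC from a 5'-biotinylated DNA oligo (15 nM, 5 min, RT). Enzyme was E. coli-made recombinant Tdp1 at 1 nM, exposed to compound for 15 min beforehand; beads 10 ug/ml, 10 min.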
Sfp PPTase inh: inhibitors of Bacillus subtilis Sfp phosphopantetheinyl transferase; Q9F4F7; Biochemical Sfp PPTase activity, qHTS; Potency, µM, for the others: largest response in the series, negative = inhibition, hits mostly inhibitors; hit rate 3.5% among 310,000;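 further: the enzyme is Sfp with the accession as filed and its product quenches rhodamine fluorescence; 0% = enzyme reaction without inhibitor and -100% = no enzyme wells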
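With Hepes-Na pH 7.6 buffer containing 10 mM MgCl2, Sfp (15 nM) modified BHQ-2-YbbR (12.5 uM) using rhodamine-CoA (5 uM). Two reads 30 minutes apart at 525/598 nm yielded each well's rate.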
Numbers without * were called inactive; u = inconclusive; x = not tested or not shown; ! = not confirmed by another sample; [ ] = another dose, or the depositor's remark. Only some compounds are listed: those with a hit (about 12% of all), similar ones and a draw of the others. The call rests on the fitted dose curve; in most records, active means well fitted curve in the direction sought with a large enough effect; inconclusive means small, poorly fitted or top-dose-only effect, or another doubt; inactive means no such curve, though single readings can be large; an effect the other way counts as inactive or inconclusive. Potency means the concentration at half of the fitted maximal effect.

SMILES	JMJD2A Tudor inh	BAZ2B block	HP1b binding inh	G9a inh	TDP1 inh	Sfp PPTase inh
COc1ccc2cc3cc(C(=O)NCCc4ccccc4)sc3nc2c1Cl	-10%	-2%	20%[57 µM]	-2%[59 µM]	-1%	x
O=[N+]([O-])c1ccc(-c2cn(-c3ccccc3)c(=S)[nH]2)cc1	-13%	5%	10%	u	4%	-11%
O=[N+]([O-])c1cc([N+](=O)[O-])c(Oc2c(Cl)cccc2Cl)cc1NN1CCCCC1	u	u	u	25µM*	x	8%
c1ccc(CNc2nc(-c3ccccn3)nc3ccccc23)cc1	u	u	53%	11%[2.33 µM]	x	-26%
O=C(c1ccc(Cl)cc1)C1CCN(C(=O)c2ccc(F)cc2)CC1	3%	-7%	43%	x	x	1%
N#Cc1ccc(Oc2ccc(C#N)c(C#N)c2)cc1C#N	-5%	x	24%[57 µM]	x	x	x
COc1ccc(C(C)C)cc1S(=O)(=O)NCc1ccccn1	2.2µM*	-4%	10%	10%[12.7 µM]	2%	-9%
CCOc1ccc(Nc2nn(-c3ccc(OC(F)(F)F)cc3)nc2C(C)=O)cc1	-12%	-1%	48%	7%[59 µM]	7%	x
CC(C)c1ccc(CNn2cnnc2)cc1	u	0%	26%	-19%	x	12%
O=C(COc1ccccc1C(=O)N/N=C\c1ccc(O)c(O)c1)N/N=C/c1ccc(O)c(O)c1	2.2µM*	1.6µM*	7.9µM*	u	-7%	u
CN1CCN(CCCN2c3ccccc3Sc3ccc(Cl)cc32)CC1	45µM*	20µM*	u	16µM*!	8%	u
CC1O[C@@H](O[C@H](C)CC/C=C/C(=O)O)C(O)C[C@H]1O (some centres undefined)	-3%	6%	48%	3%[12.7 µM]	x	x
CNC(=O)C1CCN(C(=O)N2CC(C)Oc3ccc(Cl)cc32)CC1 (centres undefined)	-33%	u	-10%	-10%[59 µM]	9%	x
CSCCC1(C(=O)O)NC(c2ccccc2O)C2C(=O)N(C(C)C)C(=O)C21 (centres undefined)	u	u	18%	-7%	3%	79µM*
COc1ccc2sc(N(CCCN(C)C)C(=O)c3ccc(C(=O)c4ccccc4)cc3)nc2c1	50µM*	u	-31%	45µM*	2%	x
COc1cc(/C=N/NC(=O)c2cc3c(ccc4ccccc43)o2)cc(OC)c1O	x	-15%	x	-6%	-3%	2%
Cc1ccnc2nc(C(=O)Nc3nc(-c4ccccn4)cs3)nn12	22µM*	3.2µM*	59%	20%[12.7 µM]	x	14%
Cc1cccc(Nc2c([N+](=O)[O-])c(=O)n(C)c3ccccc23)c1	50µM*	u	-9%	-14%[59 µM]	7%	5%
CCn1c(-c2cc(-c3cc(C)ccc3C)nc3ccccc23)n[nH]c1=S	56µM*	u	15%	28µM*	4%	-6%
Cc1cccc(C(=O)Nc2ccc(N3CCN(c4ccc(F)cc4)CC3)c(C(=O)O)c2)c1	u	-4%	17%	6%[59 µM]	-14%	x
N#Cc1c2n(c(=S)n(-c3ccc(F)cc3)c1=O)CCCCC2	-13%	3%	24%	7%	1%	7%
Cc1ccc(OCC(=O)Nc2ccc(S(=O)(=O)Nc3ncccn3)cc2)c(C(C)(C)C)c1	-10%	-4%	33%	14µM*	-3%[12.3 µM]	x
Cc1ccn2c(Nc3ccccc3C)c(-c3ccncc3)nc2c1	-6%	-22%	25%	3%[59 µM]	-4%[12.3 µM]	-7%
C/C=C/C(=O)Nc1cccc(C2=NOC3(C2)C[C@H](C(N)=O)N(C(=O)/C=C/C)C3)c1 (some centres undefined)	-15%	0%	23%	-3%[59 µM]	1%	9%
NC(=O)CC(NC(=O)c1ccccc1)c1ccc(N2CCCCCC2)c([N+](=O)[O-])c1 (centres undefined)	45µM*	u	u	50µM*	x	-8%
SMILES	JMJD2A Tudor inh	BAZ2B block	HP1b binding inh	G9a inh	TDP1 inh	Sfp PPTase inh
COc1cc(OC)c(N(C)C(=O)c2sc3nc4n(c(=O)c3c2C)CCCCC4)cc1Cl	u	50µM*	20%	14µM*	-3%	x
CN1CCN(NC(=O)c2cn(-c3ccccc3)nc2-c2ccc(OC(F)F)cc2)CC1	-22%	-29%	25%	79µM*	3%	8%
Cc1cc(NC(=O)CCS(=O)(=O)c2cc3c4c(c2)CCN4C(=O)CC3)ccc1Br	-6%	11%	50%	7%[59 µM]	3%	x
Nc1nonc1-n1nnc(C(=O)N/N=C/c2cccc(O)c2)c1CN1CCCC1	-7%	-19%	31%	45µM*	3%	0%
CCCN1CCc2c(sc(NC(=O)CCS(=O)(=O)c3ccccc3)c2C(N)=O)C1	-10%	-17%	-6%	u	3%[56.1 µM]	0%
Cc1ccc(-c2n[nH]c3c2CCC3)cc1	-5%	-4%	21%	-6%	4%	3%
Cc1cccc(N2CCN(c3ccc4cc(S(=O)(=O)N5CCCCC5)ccc4n3)CC2C)c1 (centres undefined)	u	-18%[57.1 µM]	41%	25µM*	0%	4%
COc1ccc(CCNC(=O)C23CN(Cc4ccccc4)CC2C(c2ccc([N+](=O)[O-])cc2)=NO3)cc1 (centres undefined)	-30%	11%	-4%	u	9%	50µM*

Screens (PubChem)
